Measured values from PubChem BioAssay AID1788 (Vanderbilt High Throughput Screening Facility, 2009).
Unmarked numbers belong to inactive results. No rule for the calls is given here.

Test system: Purinergic P2X (rabbit)
Test: PubChem AID 1788
Conditions: MDS Pharma lead profiling panel, radioligand binding, at 10 µM, active compounds read high

SMILES: CCOC(=O)N1CCC(NCCNC(=O)c2ccccc2C)CC1
- inhibition: 2%
